{"source": "paper PMC4336329", "about": "(PLoS ONE, 2015)", "note": "Among all 310,000 compounds or so, about 14,000 (4.5%) showed an effect of 50% or more. The effect is printed as a negative number. Shown is part of a subset that was picked to be rich in strong results.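 Note: peak tail current of the secondary pulse compared with the same well before compound.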"}
{"target": "human ether-à-go-go-related gene (hERG) potassium channel (human, UniProt Q12809)", "sequence (Q12809 whole entry, looked up)": "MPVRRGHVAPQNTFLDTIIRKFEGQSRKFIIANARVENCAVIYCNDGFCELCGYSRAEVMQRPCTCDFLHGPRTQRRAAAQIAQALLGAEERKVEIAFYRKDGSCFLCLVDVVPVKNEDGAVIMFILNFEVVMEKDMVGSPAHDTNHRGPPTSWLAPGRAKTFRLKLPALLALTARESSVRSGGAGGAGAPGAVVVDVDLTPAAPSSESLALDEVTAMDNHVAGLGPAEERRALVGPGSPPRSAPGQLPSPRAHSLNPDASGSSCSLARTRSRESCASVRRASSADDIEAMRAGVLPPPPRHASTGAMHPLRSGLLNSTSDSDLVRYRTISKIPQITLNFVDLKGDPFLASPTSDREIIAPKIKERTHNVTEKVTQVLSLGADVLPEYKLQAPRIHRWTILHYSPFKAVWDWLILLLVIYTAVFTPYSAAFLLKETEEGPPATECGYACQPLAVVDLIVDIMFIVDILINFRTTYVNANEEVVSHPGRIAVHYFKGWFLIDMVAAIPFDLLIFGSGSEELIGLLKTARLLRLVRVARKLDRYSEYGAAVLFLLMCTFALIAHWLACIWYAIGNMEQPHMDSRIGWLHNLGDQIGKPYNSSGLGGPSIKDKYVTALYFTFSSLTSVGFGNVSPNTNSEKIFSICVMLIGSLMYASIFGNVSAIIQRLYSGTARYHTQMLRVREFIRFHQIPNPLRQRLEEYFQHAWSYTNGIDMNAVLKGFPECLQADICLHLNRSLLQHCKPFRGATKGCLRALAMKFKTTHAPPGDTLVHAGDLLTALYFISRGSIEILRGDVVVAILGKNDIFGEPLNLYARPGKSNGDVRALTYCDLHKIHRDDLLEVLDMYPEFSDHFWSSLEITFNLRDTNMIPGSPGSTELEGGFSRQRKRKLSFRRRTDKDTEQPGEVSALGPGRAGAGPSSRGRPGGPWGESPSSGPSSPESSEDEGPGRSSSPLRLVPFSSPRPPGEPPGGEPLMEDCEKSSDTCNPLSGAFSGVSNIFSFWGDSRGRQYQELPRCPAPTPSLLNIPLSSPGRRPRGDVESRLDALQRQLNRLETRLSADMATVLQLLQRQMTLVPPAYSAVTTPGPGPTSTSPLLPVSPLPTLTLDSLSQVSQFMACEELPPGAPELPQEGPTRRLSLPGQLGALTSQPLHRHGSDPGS", "experiment": "primary screen, population patch clamp on CHO cells stably expressing hERG; higher = less effect of the substance", "units": {"hERG current change (%, negative = inhibition) at 10uM": "%"}}
{"smiles": "NC(=O)COC(=O)c1ccc(Cl)c(S(=O)(=O)N2CCCCCC2)c1", "hERG current change (%, negative = inhibition) at 10uM": -4.36}
{"smiles": "O=C(CN1CCC(n2nnc3cc(F)ccc32)CC1)NCCc1ccccc1", "hERG current change (%, negative = inhibition) at 10uM": -41.5}
{"smiles": "COc1ccccc1NC(=O)c1ccc(N)cc1", "hERG current change (%, negative = inhibition) at 10uM": 5.63}
{"smiles": "O=C(c1ccc(Cl)cc1)C1CCCN(Cc2ccc(Oc3ncccn3)cc2)C1", "note": "(stereo not drawn)", "hERG current change (%, negative = inhibition) at 10uM": -72.9}
{"smiles": "CCN(CC)CCC(c1cc(OC)c(OC)c(OC)c1)c1c(OC)cc(OC)c2c(-c3ccccc3)cc(=O)oc12", "note": "(stereo not drawn)", "hERG current change (%, negative = inhibition) at 10uM": -16.8}
{"smiles": "COC(=O)c1ccc(NC(=S)NC2CCCCC2)cc1", "hERG current change (%, negative = inhibition) at 10uM": 1.13}
{"smiles": "COc1ccc(N(CC(O)Cn2c3ccccc3c3ccccc32)S(=O)(=O)c2ccccc2)cc1", "note": "(stereo not drawn)", "hERG current change (%, negative = inhibition) at 10uM": 3.8}
{"smiles": "O=C(C(Cc1ccccc1)n1cccc1)N1CCCCC1", "note": "(stereo not drawn)", "hERG current change (%, negative = inhibition) at 10uM": 2.03}
{"smiles": "Cc1ccc(S(=O)(=O)N2CCN(C(=O)c3ccc(N4CCCCC4)c([N+](=O)[O-])c3)CC2)cc1", "hERG current change (%, negative = inhibition) at 10uM": -10.2}
{"smiles": "Cc1cc(C)c(S(=O)(=O)N2CCCCC2)c(C)c1N(C)S(=O)(=O)c1ccc(Cl)cc1", "hERG current change (%, negative = inhibition) at 10uM": 0.393}
{"smiles": "COc1ccc(-c2nnc(NC(=O)c3ccc(S(=O)(=O)N4CCCc5ccccc54)cc3)o2)cc1", "hERG current change (%, negative = inhibition) at 10uM": 0.175}
{"smiles": "O=c1[nH]c2ccccc2n1CCCOc1ccccc1", "hERG current change (%, negative = inhibition) at 10uM": 4.34}
{"smiles": "O=C(NCCNC(=O)c1ccc([N+](=O)[O-])cc1)c1ccncc1", "hERG current change (%, negative = inhibition) at 10uM": 12}
{"smiles": "N#Cc1ccc(C(c2nnnn2CCc2ccccc2)N2CCCCCC2)cc1", "note": "(stereo not drawn)", "hERG current change (%, negative = inhibition) at 10uM": -26.3}
{"smiles": "C=CCc1ccccc1OCC(O)CN1C(=O)c2ccccc2C1=O", "note": "(stereo not drawn)", "hERG current change (%, negative = inhibition) at 10uM": -27.2}
{"smiles": "CCOC(=O)c1[nH]c2ccc(F)cc2c1NC(=O)CCN1CCSCC1", "hERG current change (%, negative = inhibition) at 10uM": -22}
{"smiles": "Cc1sc2nc(CN3CCOCC3)nc(NCCc3ccccc3)c2c1C", "hERG current change (%, negative = inhibition) at 10uM": -30}
{"smiles": "CC1(c2ccccc2Cl)NC(=O)N(CC(=O)Nc2ccc(N3CCCCC3)cc2)C1=O", "note": "(stereo not drawn)", "hERG current change (%, negative = inhibition) at 10uM": -21.9}
{"smiles": "OC(c1ccccc1)(c1ccccc1)C1CCN(C(=S)NCCc2ccccc2)CC1", "hERG current change (%, negative = inhibition) at 10uM": 16.3}
{"smiles": "CC(=NCc1ccco1)c1c(O)n(-c2ccccc2)c(=O)[nH]c1=O", "hERG current change (%, negative = inhibition) at 10uM": 4.82}
{"smiles": "COc1ccc(C)cc1S(=O)(=O)N(CC(=O)O)c1ccc(C)cc1", "hERG current change (%, negative = inhibition) at 10uM": 5.39}
{"smiles": "CCOc1cc2[nH]c(=O)n(Cc3ccc(C(=O)NCCCN4CCCC4=O)cc3)c(=O)c2cc1OCC", "hERG current change (%, negative = inhibition) at 10uM": 16.2}
{"smiles": "CCOC(=O)C1(Cc2cccc(OC)c2)CCCN(Cc2nccn2CC)C1", "note": "(stereo not drawn)", "hERG current change (%, negative = inhibition) at 10uM": -30.8}
{"smiles": "COc1ccc(OC)c2sc(NC(=O)c3ccc(S(=O)(=O)N4CCOCC4)cc3)nc12", "hERG current change (%, negative = inhibition) at 10uM": -2.05}
{"smiles": "COc1cc(C(CC(=O)N2CCCC2)c2c(OC)cc(OC)c3ccc(=O)oc23)cc(OC)c1OC", "note": "(stereo not drawn)", "hERG current change (%, negative = inhibition) at 10uM": 2.42}
{"smiles": "Cc1cc(C)cc(NC(=O)CN2C(=O)C3CC=CCC3C2=O)c1", "note": "(stereo not drawn)", "hERG current change (%, negative = inhibition) at 10uM": 4.39}
{"smiles": "COc1ccc(N2CCN(CCCNC(=O)C(=O)c3c[nH]c4ccccc34)CC2)cc1", "hERG current change (%, negative = inhibition) at 10uM": -69.7}
{"smiles": "O=C(c1ccc(Br)cc1)c1cc([N+](=O)[O-])ccc1N1CCOCC1", "hERG current change (%, negative = inhibition) at 10uM": -30.7}
{"smiles": "Cc1ccc(N2C(=O)N(CC(=O)NC(c3ccccc3)c3ccccc3)C(=O)C2C)cc1", "note": "(stereo not drawn)", "hERG current change (%, negative = inhibition) at 10uM": -32.6}
{"smiles": "CCCCSc1nc(C)cc(NC(=S)Nc2ccc(OC)cc2)n1", "hERG current change (%, negative = inhibition) at 10uM": -25.4}
{"smiles": "O=C(Nc1cccc(NC(=O)C2CC2)n1)C1CC1", "hERG current change (%, negative = inhibition) at 10uM": -6.67}
{"smiles": "O=C(CSc1nnc(SCc2ccccc2)s1)N/N=C/C=C\\c1ccco1", "hERG current change (%, negative = inhibition) at 10uM": 9.17}
{"smiles": "N/C(=N\\O)c1ccccc1-n1cccc1", "hERG current change (%, negative = inhibition) at 10uM": 25.7}
{"smiles": "O=C(NCCN1CCN(c2ccccc2)CC1)c1cccc(Br)c1", "hERG current change (%, negative = inhibition) at 10uM": -60.2}
{"smiles": "COc1cc(NC(=O)c2ccnnc2)cc(C(=O)Nc2cccc(C(F)(F)F)c2)c1", "hERG current change (%, negative = inhibition) at 10uM": -52.8}
{"smiles": "O=C(C(=O)N1CCN(C(=O)c2ccco2)CC1)c1c[nH]c2ccccc12", "hERG current change (%, negative = inhibition) at 10uM": -2.67}
{"smiles": "CCC1Nc2ncnc(N3CCCCC3)c2N(Cc2ccccc2)C1=O.O=C(O)C(F)(F)F", "note": "(stereo not drawn)", "hERG current change (%, negative = inhibition) at 10uM": -4.8}
{"smiles": "CCN1CCc2c(sc3c2c(NCc2ccco2)nc2nnnn23)C1", "hERG current change (%, negative = inhibition) at 10uM": -73.6}
{"smiles": "O=C(COc1ccc(Cl)cc1)N(Cc1ccc(F)cc1)C1CCS(=O)(=O)C1", "note": "(stereo not drawn)", "hERG current change (%, negative = inhibition) at 10uM": -63.3}
{"smiles": "CCN(CC)CCCn1c2c(c(SCC(=O)N3CCc4ccccc43)nc1=O)CCC2", "hERG current change (%, negative = inhibition) at 10uM": -78.6}
{"smiles": "CN1CCN(S(=O)(=O)c2cccc(C(=O)Nc3cccc(S(N)(=O)=O)c3)c2)CC1", "hERG current change (%, negative = inhibition) at 10uM": 12.8}
{"smiles": "Cc1ccc(NC(=O)N(C2=NCC(C)S2)c2ccccc2)cc1", "note": "(stereo not drawn)", "hERG current change (%, negative = inhibition) at 10uM": 16.3}
{"smiles": "CC(C)(C)c1ccc(S(=O)(=O)/N=C2\\C=C(NS(=O)(=O)c3ccccc3)C(=O)c3ccccc32)cc1", "hERG current change (%, negative = inhibition) at 10uM": -2.61}
{"smiles": "O=C(Nc1ccccc1Cl)N1CCN(c2ccc3nncn3n2)CC1", "hERG current change (%, negative = inhibition) at 10uM": -23.2}
{"smiles": "COc1ccsc1C(=O)N1CCN(Cc2ccc3c(c2)OCO3)CC1", "hERG current change (%, negative = inhibition) at 10uM": -16.5}
{"smiles": "O=C(NC1CCCCC1)c1ccc2snnc2c1", "hERG current change (%, negative = inhibition) at 10uM": 12.8}
{"smiles": "CCN(CC)CCCSc1nc2ccccc2s1.O=C(O)C(=O)O", "hERG current change (%, negative = inhibition) at 10uM": -31.9}
{"smiles": "CN(C)CCCN(C(=O)c1ccc(C(=O)c2ccccc2)cc1)c1nc2cc3c(cc2s1)OCCO3.Cl", "hERG current change (%, negative = inhibition) at 10uM": -50}
{"smiles": "Oc1cccc(/C=N/Nc2ccc(Cl)nn2)c1O", "hERG current change (%, negative = inhibition) at 10uM": 8.72}
{"smiles": "Cc1cc(Cl)c(OCCOCCN2CCN(C)CC2)c(Br)c1.O=C(O)C(=O)O", "hERG current change (%, negative = inhibition) at 10uM": -9.48}
{"smiles": "COc1ccc(C(CCNCc2ccccc2F)c2ccc(F)cc2)cc1", "note": "(stereo not drawn)", "hERG current change (%, negative = inhibition) at 10uM": -75.5}
{"smiles": "CN(CC#CC(O)(c1ccccc1)c1ccccc1)C(C)(C)C", "hERG current change (%, negative = inhibition) at 10uM": -69}
{"smiles": "O=C1c2ccccc2C(=O)c2c1cccc2N1CCN(Cc2ccccc2)CC1", "hERG current change (%, negative = inhibition) at 10uM": -56.9}
{"smiles": "O=C(Nc1nccs1)c1ccc(Br)cc1", "hERG current change (%, negative = inhibition) at 10uM": 12.1}
{"smiles": "CCN(Cc1ccccc1)S(=O)(=O)c1ccc(C(=O)N(CCCN(C)C)c2nc3c(F)cccc3s2)cc1.Cl", "hERG current change (%, negative = inhibition) at 10uM": -66.3}
{"smiles": "COC(=O)c1c(C)oc2c1cc(NS(=O)(=O)c1ccc(C(=O)O)cc1)c1ccccc12", "hERG current change (%, negative = inhibition) at 10uM": 7.86}
{"smiles": "COc1ccc(CC(=O)NC(C)c2nnc(SCCOc3ccc(OC)cc3)n2C)cc1", "note": "(stereo not drawn)", "hERG current change (%, negative = inhibition) at 10uM": -11.2}
{"smiles": "O=C(NCc1ccco1)C1CCN(C(=O)c2ccc(Cl)cc2Cl)CC1", "hERG current change (%, negative = inhibition) at 10uM": -0.217}
{"smiles": "Cc1ccccc1OCC(=O)NNC(=O)c1cc(S(=O)(=O)N(C)C)ccc1N1CCCC1", "hERG current change (%, negative = inhibition) at 10uM": 0.0569}
{"smiles": "Cc1ccc(SCC2=NN(c3nc(C)cc(C)n3)C(=O)C2)cc1", "hERG current change (%, negative = inhibition) at 10uM": -16}
